Assay results reported in PubChem BioAssay AID720565 (National Center for Advancing Translational Sciences (NCATS), 2013).
Several values for one entry are separate records, joined by “and”; a condition that tells them apart may be missing. Equal values may be shown once. Records with an inconclusive call do not appear. Values without a mark were called inactive. Activity calls are given as the source filed them. Calls come from the whole dose curve; as a rule, active = well fitted activation curve with a large enough effect; inconclusive = small, poorly fitted or top-dose-only effect; inactive = no such curve, though single readings can be large or run the other way.

Test: qHTS for small molecules that induce genotoxicity in ELG1 expressing cells: Confirmatory Assay for Cherry-picked Compounds; note: nearly all actives have a fitted effect of over 35% in size; for activation: % of control where 0% means no effect
Settings: ELG1-luciferase reporter cells, luminescence, 16 h; series mostly up to 46.1 µM; activation: at the top concentration
From the text: Cancer cells divide rapidly compared to normal cells in the body. During cell division, cancer cells need to duplicate their genome by DNA replication. The failure of genome duplication leads to cancer cells' death. Therefore, inhibitors of DNA replication could specifically kill cancer cells. Based on this concept, many chemotherapeutic agents were developed and have been used to treat cancer patients. However, there are a limited number of agents available in the clinical setting, and some of those that do exist have low efficacy and severe side effects. Therefore, if we can find the compounds that effectively block DNA replication either by directly damaging DNA or by inhibiting other cellular mechanisms, the options for cancer treatment will be broadened. We developed a quantitative high-throughput ELG1-luciferase reporter gene assay. Since the level of human ELG1 protein is enhanced in response to genetic stresses, increases in luciferase activity can be used to identify compounds that cause genetic stress. The data herein is the result of the confirmation assay against the cherry picked compounds selected from the primary qHTS (AID 504466). Activation is the desired outcome for this assay. NIH Chemical Genomics Center [NCGC] NIH Molecular Libraries Probe Centers Network [MLPCN] MLPCN Grant: MH092164 Assay Provider: Kyungjae Myung, National Human Genome Research Institute, NIH
For genotoxicity screening, 2,000 cells/ well (5 uL volume) were dispensed into white, solid-bottom 1536-well plates using a solenoid-based dispenser. Following transfer of 23 nL compound or DMSO vehicle by a pin tool, the plates were incubated 16 hr at 37 C, 5% CO2. Five microliter of ONE-Glo reagent (Promega) was then added to each plate. The assay plates were incubated for 30 min at room temperature followed by quantification of the luciferase activity using the PerkinElmer ViewLux CCD-based plate reader.
Potency is the fitted concentration of half-maximal effect.

Row | SMILES | Potency | activation
1 | COc1cccc2c1C(=O)/C(=C\c1ccc(N(C)C)cc1)C2 | 3.15 µM (active) | –
2 | CCOC(=O)N1CCN(C(=O)CSCC(=O)Nc2nc(-c3ccc(-c4ccccc4)cc3)cs2)CC1 | inactive | –
3 | CC1CCCCC1NC(=O)CN1C(=O)NC(C)(c2ccc(OC(F)F)cc2)C1=O (stereo not given) | – | -13.2%
4 | COc1cccc2oc(-c3ccccc3)cc(=O)c12 | 4.45 µM (active) | –
5 | COc1cc(/C=C(\C#N)C(=O)Nc2cccc(C(=O)O)c2)ccc1OCc1ccc(Cl)cc1 | 8.89 µM (active) | –
6 | O=C(OCC(=O)N1CCCCC1)c1cccs1 | 14.1 µM (active) | –
7 | CN(C)c1ccc(N=Nc2ccc(/C=C/c3ccnc4ccccc34)cc2)cc1 | 4.45 µM (active) | –
8 | Cc1ccnc(NC(=S)N2CCN(c3ccc(N)cc3)CC2)c1 | 14.1 µM (active) | –
9 | CCCCCn1ncc2c3sc(C)cc3n(C)c2c1=O | 12.5 µM (active) | –
10 | O=C(CSc1nnc(-c2ccc(F)cc2)o1)Nc1ccc(S(=O)(=O)N2CCCCCC2)cc1 | – | 7.03%
11 | Oc1cc2cc(-c3csc(-c4ccc(F)cc4)n3)cc3c2n1CCC3 | 6.28 µM (active) | –
12 | COc1cccc(CNC(=O)C2CCCN(c3nn4c(=O)cc(C)nc4s3)C2)c1 (stereo not given) | – | -15.2%
13 | CN(C)c1ccc(-c2cc3ccccc3c(=O)o2)cc1 | 0.445 µM (active) | –
14 | Cc1cc(C(=O)COC(=O)c2cccnc2Cl)c(C)n1C | 0.706 µM (active) | –
15 | COc1ccc(/C=C2\Oc3ccccc3C2=O)cc1 | 0.996 µM (active) | –
16 | CC(=NNC(=O)c1cccs1)c1ccc2c(c1)OCCO2 | 14.1 µM (active) | –
17 | CN(C)c1ccc(/C=C2\CCc3ccccc32)cc1 | 1.58 µM (active) | –
18 | CN(C)c1cccc(C(=O)NNC(=O)CN2C(=O)C3CC=CCC3C2=O)c1 (stereo not given) | 7.91 µM (active) | –
19 | CCN(CC)S(=O)(=O)c1ccc(N2CCOCC2)c(NC(=O)c2[nH]c(C)c(C(C)=O)c2C)c1 | 12.5 µM (active) | –
20 | COC(=O)Nc1nc2ccc(C(=O)c3cccs3)cc2[nH]1 | 2.23 µM (active) | –

Row | SMILES | Potency | activation
21 | CN(C)c1ccc(C=Nc2cncc3ccccc23)cc1 | 0.889 µM (active) | –
22 | C[C@@H]1CC2[C@@H]3CCC4=CC(=O)C=C[C@]4(C)[C@@]3(F)[C@@H](O)C[C@]2(C)[C@@]1(O)C(=O)NCCCCCCOC[C@H]1O[C@@H](n2cnc3cc(Cl)c(Cl)cc32)[C@@H]2OC(C)(C)O[C@@H]21 (stereo not given in full) | 2.29 µM (active) | –
23 | Oc1cc(-c2ccc(N3CCCCC3)nc2)cc2cccnc12 | 25 µM (active) | –
24 | COc1ccc([C@H]2Cc3cc(O)cc(O)c3C(=O)O2)cc1O | 11.2 µM (active) | –
25 | CC(C)C(=O)SCCCCCCC(=O)Nc1nc(-c2ccccc2)cs1 | 12.5 µM (active) | –
26 | COc1ccccc1NC(=O)CSc1nnc(-c2ccccc2)o1 | 2.5 µM (active) | –
27 | O=C(Nc1ccccn1)c1sc2ccc([N+](=O)[O-])cc2c1Cl | 4.99 µM (active) | –
28 | COc1cccc(NC(=O)CSc2nnc(-c3ccc(C)cc3)o2)c1 | 14.1 µM (active) | –
29 | Cn1cccc1C(=O)OCC(=O)Nc1ccc2c(c1)OCCO2 | 0.706 µM (active) | –
30 | O=S(=O)(c1c(F)cccc1F)N1CCN(S(=O)(=O)c2c(F)cccc2F)CC1 | 15.8 µM (active) | –
31 | O=C1CCCC(=NNC(=O)c2cc3ccccc3cc2O)C1 | 15.8 µM (active) | –
32 | COc1cc(/C=C(\C#N)C(=O)Nc2cccc(C(=O)O)c2)ccc1OCc1ccc(F)cc1 | 28.1 µM (active) | –
33 | CCc1ccc(OCC(=O)Nc2ccc(-c3nc4ccccc4o3)c(O)c2)cc1 | 14.1 µM (active) | –
34 | O=C(Nc1ccccn1)c1sc2ccccc2c1Cl | 0.223 µM (active) | –
35 | C=C1C(c2ccc(C)cc2)=CCc2cc(C)cc(C)c21 | 5 µM (active) | –
36 | O=c1[nH]c(=O)n([C@@H]2O[C@H](CO)[C@@H](O)[C@H]2O)cc1F | 3.97 µM (active) | –
37 | Cc1ccc2c(c1)sc1nc(=O)n(-c3ccc(Cl)c(Cl)c3)c(=O)n12 | – | 26.4%
38 | CS(=O)c1ccc(/C=C2\C=Cc3ccccc32)cc1 (stereo not given) | 1.26 µM (active) | –
39 | COc1ccc(OCC(=O)Nc2ccc(-c3nc4cc(C)c(C)cc4o3)cc2)cc1 | 813 nM (active) and 1.12 µM (active) | –
40 | O=c1c(-c2ccc(F)cc2)coc2c3c(ccc12)OCCO3 | 4.45 µM (active) | –
